Laboratory results published in PubChem BioAssay.
Records with an inconclusive call do not appear. Activity calls are given as the source filed them.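 Rule for the calls, unless noted: active = percent response above a set limit, the screen-wide mean plus 3 SD (cut at about 130% in these data); inactive = the rest.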

Legend:
[1] = yeast TOR pathway RPL19A-GFP modulators, primary screen, cell-based, S. cerevisiae, multiplex flow cytometry (AID 1862; in the data active = percent of DMSO control GFP below about 86%;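 note: lower values mimic rapamycin by blocking the RPL19A rise seen in DMSO cells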); conditions: S. cerevisiae RPL19A-GFP strain, flow cytometry fluorescence, 3 h; at 10 µM; stronger effect = lower value
[2] = modulators of MEP2-GFP levels in yeast, primary screen, S. cerevisiae, multiplex flow cytometry (AID 1867;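 active = GFP response, as percent of the DMSO control, above the screen-wide mean plus 3 SD, about 139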;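 note: median GFP channel fluorescence of barcode-gated MEP2-GFP cells measured by flow cytometry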); conditions: S. cerevisiae MEP2-GFP strain, 3 h, at 10 µM, stronger effect = higher value, 100% means same as DMSO wells
[3] = modulators of CIT2-GFP expression in yeast, primary screen, S. cerevisiae, GFP fusion, multiplex flow cytometry (AID 1870); conditions: 3 h, at 10 µM, stronger effect = higher value;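 note: barcoded CIT2-GFP strain pooled with four other GFP strains with rapamycin as positive control; median GFP fluorescence per well over plate mean of DMSO wells so 100% = DMSO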
[4] = modulators of LAP4-GFP expression in yeast, primary screen, S. cerevisiae, multiplex flow cytometry (AID 1873;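 active = GFP signal, as percent of the solvent control, above the screen mean plus 3 SD, about 149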); conditions: 3 h, at 10 µM, stronger effect = higher value
[5] = modulators of AGP1-GFP expression in yeast TOR pathway, primary screen, cell-based, multiplex flow cytometry, S. cerevisiae (AID 1887;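 active = GFP signal above the screen-wide mean plus 3 SD, that is over about 124.5% of the solvent control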;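 note: AGP1-GFP fusion strain of S. cerevisiae within a five-strain barcoded multiplex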); conditions: 3 h, at 10 µM, stronger effect = higher value
[6] = inhibitors of CD8+ T cell-vesicle binding, pilot screen, LFA-1/ICAM-1 modulator project, MLPCN validation set, flow cytometry (AID 2523;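 active = response below a set limit, under 55% cells CD8-positive and vesicle-bound, and CD8 cells' 90th-percentile brightness under 279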;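 for vesicle binding response: mean PE anti-B7-1 fluorescence of CD8+ cells relative to row control; 100% = QL9-loaded vesicles with DMSO vehicle in the same plate row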); conditions: 2C mouse CD8+ T cells, at 7 µM, stronger effect = lower value; double positive events: measured here: CD8+/vesicle+ event percentage
[7] = target: Integrin beta-1 (Homo sapiens) + Integrin alpha-4 (Homo sapiens) (UniProt P13612+P05556); test: inhibition of HUTS-21 binding to VLA-4, pilot screen, VLA-4 allosteric modulator project, U937 cells, HUTS-21 mAb, flow cytometry, validation set (AID 2674;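 active = inhibition above 50%, about 3 SD of the validation set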;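 note: antibody binding induced by the VLA-4 ligand LDV present at three times its Kd; 0% = LDV ligand with antibody and no compound and 100% = antibody without LDV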); conditions: HUTS-21 LIBS mAb binding, at 6.7 µM, stronger effect = higher value, binding induced by LDV ligand
[8] = superoxide lowering in aged yeast cells, pilot screen, validation compound set (AID 2706;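 active = superoxide response below 65% of plate, a cut near 3 SD across the whole screen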;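 note: yeast exposed to compound for one week at 30 degrees C before staining; 100% = mean of all compound wells on the same plate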); conditions: S. cerevisiae aging, superoxide DHE fluorescence; at 10 µM; stronger effect = lower value
[9] = target: Beta-adrenergic receptor kinase 1 (Homo sapiens) (UniProt P25098); test: GRK2 binders displacing RNA aptamer, biochemical, validation, human GRK2, bead flow cytometry (AID 488806;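 active = aptamer binding inhibition above 30%, about 3 SD of noise from non-fluorescent compounds; inactive = inhibition at or below 30%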); conditions: bead-bound GRK2, FAM-aptamer displacement, at 10 µM, stronger effect = higher value
[10] = target: Beta-2 adrenergic receptor (Homo sapiens) (UniProt P07550); test: beta2AR agonists driving receptor internalization, pilot screen, cell-based, FAP fluorogen, flow cytometry, validation set (AID 504459;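 active = percent response above 42, roughly 3 SD of non-fluorescent test compounds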;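 note: agonist-driven loss of surface beta2AR via internalization measured by FAP dye flow cytometry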); conditions: Am2.2-beta2AR cells, FAP surface receptor flow cytometry; at 10 µM; stronger effect = higher value
[11] = target: AP-2 complex subunit beta (Homo sapiens) (UniProt P63010); test: inhibitors of arrestin peptide binding to AP2, pilot screen, biochemical, validation set, GST-AP2 beads, flow cytometry (AID 504541;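 active = inhibition above 54%, about 3 SD of non-fluorescent compounds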;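 note: AP2 carries R879A mutation and is captured from E. coli lysate; bead-bound FITC arrestin peptide fluorescence measuring arrestin peptide binding to AP2; 0% = DMSO wells and 100% = excess unlabeled arrestin peptide control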); conditions: FITC arrestin peptide, at 10 µM, stronger effect = higher value, AP2 beta2 appendage fragment, R879A mutant
[12] = yeast V-ATPase proton transport modulators, S. cerevisiae, pHLuorin, HTS validation (AID 504600; in the data active = response above about 15%;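 note: plate controls were DMSO for no effect and reference compound for full effect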); conditions: S. cerevisiae pHLuorin cytosolic pH, at 10 µM, stronger effect = higher value
[13] = system: anti-desmoglein-3 scFv antibody binding to human DSG3; test: inhibitors of anti-DSG3 scFv binding to DSG3, pilot screen, biochemical, validation compound set, bead-based, flow cytometry (AID 588368;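 active = binding below the plate cutoff, the plate median minus 3 SD, with a reading above zero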;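 note: signal is the median channel fluorescence of bead-bound GFP antibody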); conditions: Protein G beads, DSG3-Fc, scFv-GFP binding, at 10 µM, stronger effect = lower value
[14] = inhibitors of fungal efflux pumps CDR1, CDR2, MDR1, pilot screen, validation compound set, multiplex, phenotypic (AID 588506;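 active = efflux inhibition above 0.42, the validation set average plus 4 SD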;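 note: Nile Red retained in cells so higher fluorescence means more efflux inhibition; 0 = negative control wells and 1 = enniatin B 25 µM full block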); conditions: S. cerevisiae pump-expressing triplex, Nile Red efflux flow cytometry; at 10 µM; stronger effect = higher value; the pumps come from Candida albicans
[15] = target: ATP-binding cassette sub-family B member 6 (Homo sapiens) (UniProt Q9NP58); test: ABCB6 transporter inhibitors, pilot screen, K562-ABCB6 cells, flow cytometry, validation set (AID 588550;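 active = inhibition above the screen-wide mean plus 3 SD, about 51%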;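 note: 0% = DMSO wells and 100% = benzethonium chloride 70 µM positive control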); conditions: K562-ABCB6 porphyrin accumulation, 1 h, at 10 µM, stronger effect = higher value
[16] = promoters of myeloid differentiation in arrested cells, primary screen, cell-based, GFP/MAC1 double positive, flow cytometry, validation set (AID 588685;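 active = differentiation response of at least 50%, scaled between solvent and reference control, from cells with both markers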;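 note: compound exposure lasts four days before antibody staining and flow analysis; 0% = DMSO wells and 100% = 5 µM fulvestrant positive control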); conditions: ER-HoxA9 marrow cells, stronger effect = higher value, normalized: vehicle 0, fulvestrant 100

Chain of ATP-binding cassette sub-family B member 6 (Homo sapiens) (Q9NP58 whole entry, looked up): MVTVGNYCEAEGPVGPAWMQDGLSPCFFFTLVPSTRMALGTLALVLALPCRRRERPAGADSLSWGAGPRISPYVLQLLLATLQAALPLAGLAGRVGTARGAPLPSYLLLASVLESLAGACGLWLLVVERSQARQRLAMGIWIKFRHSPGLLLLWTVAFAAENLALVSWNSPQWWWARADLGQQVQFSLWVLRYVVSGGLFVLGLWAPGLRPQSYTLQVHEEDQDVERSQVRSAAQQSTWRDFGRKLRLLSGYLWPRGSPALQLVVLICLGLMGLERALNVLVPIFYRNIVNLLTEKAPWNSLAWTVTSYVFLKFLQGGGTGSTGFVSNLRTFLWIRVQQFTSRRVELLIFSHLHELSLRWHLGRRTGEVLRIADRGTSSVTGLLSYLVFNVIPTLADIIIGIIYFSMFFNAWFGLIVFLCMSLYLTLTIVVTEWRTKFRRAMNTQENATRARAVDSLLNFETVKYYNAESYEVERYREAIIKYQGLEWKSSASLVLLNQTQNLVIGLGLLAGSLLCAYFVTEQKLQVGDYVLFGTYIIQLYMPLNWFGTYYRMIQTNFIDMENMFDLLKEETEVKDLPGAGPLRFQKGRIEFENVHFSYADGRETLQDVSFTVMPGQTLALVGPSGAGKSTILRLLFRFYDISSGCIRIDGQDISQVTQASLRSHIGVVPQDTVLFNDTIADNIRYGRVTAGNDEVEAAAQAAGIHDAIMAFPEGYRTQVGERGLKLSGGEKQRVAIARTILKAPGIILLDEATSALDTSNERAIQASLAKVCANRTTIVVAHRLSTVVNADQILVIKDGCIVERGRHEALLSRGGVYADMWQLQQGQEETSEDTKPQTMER
Chain of Integrin beta-1 (Homo sapiens) + Integrin alpha-4 (Homo sapiens) (P05556 whole entry, looked up): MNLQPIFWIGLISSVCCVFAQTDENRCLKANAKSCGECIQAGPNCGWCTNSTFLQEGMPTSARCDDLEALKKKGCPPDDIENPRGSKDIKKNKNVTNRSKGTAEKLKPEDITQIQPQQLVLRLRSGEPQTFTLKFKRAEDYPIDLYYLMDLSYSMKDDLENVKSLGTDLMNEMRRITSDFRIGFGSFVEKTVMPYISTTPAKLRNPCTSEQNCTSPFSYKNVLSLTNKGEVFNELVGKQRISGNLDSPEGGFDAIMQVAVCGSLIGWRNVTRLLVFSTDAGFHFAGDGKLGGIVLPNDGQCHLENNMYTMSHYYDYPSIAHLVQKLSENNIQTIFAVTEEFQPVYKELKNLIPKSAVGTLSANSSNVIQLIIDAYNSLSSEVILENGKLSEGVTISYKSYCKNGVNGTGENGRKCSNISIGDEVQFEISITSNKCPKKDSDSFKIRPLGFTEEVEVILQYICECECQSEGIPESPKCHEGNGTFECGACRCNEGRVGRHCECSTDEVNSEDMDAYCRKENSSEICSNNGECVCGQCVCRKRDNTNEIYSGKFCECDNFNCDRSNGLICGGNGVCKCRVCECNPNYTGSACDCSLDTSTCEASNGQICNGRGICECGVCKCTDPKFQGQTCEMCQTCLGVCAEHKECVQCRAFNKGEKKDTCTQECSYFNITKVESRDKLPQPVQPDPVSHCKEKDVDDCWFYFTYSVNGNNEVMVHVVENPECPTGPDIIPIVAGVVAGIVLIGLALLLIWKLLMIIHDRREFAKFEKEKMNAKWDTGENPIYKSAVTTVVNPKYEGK
Chain of Integrin beta-1 (Homo sapiens) + Integrin alpha-4 (Homo sapiens) (P13612 whole entry, looked up): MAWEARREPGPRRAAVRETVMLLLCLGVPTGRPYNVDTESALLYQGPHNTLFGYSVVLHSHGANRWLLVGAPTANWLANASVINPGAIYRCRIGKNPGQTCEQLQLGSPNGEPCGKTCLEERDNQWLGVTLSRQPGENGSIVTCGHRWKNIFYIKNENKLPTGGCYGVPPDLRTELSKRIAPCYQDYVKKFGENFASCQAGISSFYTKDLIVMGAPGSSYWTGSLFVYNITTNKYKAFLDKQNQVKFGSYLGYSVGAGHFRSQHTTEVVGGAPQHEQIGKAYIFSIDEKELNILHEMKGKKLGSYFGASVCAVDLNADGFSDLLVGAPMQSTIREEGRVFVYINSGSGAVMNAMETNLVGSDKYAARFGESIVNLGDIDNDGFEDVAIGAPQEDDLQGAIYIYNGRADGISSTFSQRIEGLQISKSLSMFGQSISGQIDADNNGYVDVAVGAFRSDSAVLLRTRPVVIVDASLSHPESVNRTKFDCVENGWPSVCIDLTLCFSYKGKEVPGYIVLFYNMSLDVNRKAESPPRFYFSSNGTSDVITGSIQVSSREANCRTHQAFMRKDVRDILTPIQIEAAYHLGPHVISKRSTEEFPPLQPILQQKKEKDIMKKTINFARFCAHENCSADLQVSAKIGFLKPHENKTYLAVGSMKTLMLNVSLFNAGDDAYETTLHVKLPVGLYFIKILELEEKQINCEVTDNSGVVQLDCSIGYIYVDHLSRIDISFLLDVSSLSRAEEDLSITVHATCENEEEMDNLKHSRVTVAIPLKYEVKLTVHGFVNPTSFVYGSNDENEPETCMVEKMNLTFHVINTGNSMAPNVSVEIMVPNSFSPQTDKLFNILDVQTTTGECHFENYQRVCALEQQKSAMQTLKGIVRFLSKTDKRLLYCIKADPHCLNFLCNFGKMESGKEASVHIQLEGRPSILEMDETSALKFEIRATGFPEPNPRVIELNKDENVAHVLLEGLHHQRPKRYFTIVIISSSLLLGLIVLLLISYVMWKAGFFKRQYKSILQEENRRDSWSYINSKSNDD
Chain of Beta-2 adrenergic receptor (Homo sapiens) (P07550 whole entry, looked up): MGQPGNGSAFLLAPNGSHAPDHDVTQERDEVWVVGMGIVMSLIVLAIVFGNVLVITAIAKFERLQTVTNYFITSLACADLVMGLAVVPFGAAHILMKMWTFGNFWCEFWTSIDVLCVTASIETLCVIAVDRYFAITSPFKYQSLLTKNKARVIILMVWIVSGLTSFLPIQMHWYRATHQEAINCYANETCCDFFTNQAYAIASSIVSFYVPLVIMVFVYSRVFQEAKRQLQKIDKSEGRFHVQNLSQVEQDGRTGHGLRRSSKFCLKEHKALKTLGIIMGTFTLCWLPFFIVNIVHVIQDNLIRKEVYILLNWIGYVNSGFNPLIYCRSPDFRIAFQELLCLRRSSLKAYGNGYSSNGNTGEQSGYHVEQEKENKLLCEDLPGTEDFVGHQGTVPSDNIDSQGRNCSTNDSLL
Chain of Beta-adrenergic receptor kinase 1 (Homo sapiens) (P25098 whole entry, looked up): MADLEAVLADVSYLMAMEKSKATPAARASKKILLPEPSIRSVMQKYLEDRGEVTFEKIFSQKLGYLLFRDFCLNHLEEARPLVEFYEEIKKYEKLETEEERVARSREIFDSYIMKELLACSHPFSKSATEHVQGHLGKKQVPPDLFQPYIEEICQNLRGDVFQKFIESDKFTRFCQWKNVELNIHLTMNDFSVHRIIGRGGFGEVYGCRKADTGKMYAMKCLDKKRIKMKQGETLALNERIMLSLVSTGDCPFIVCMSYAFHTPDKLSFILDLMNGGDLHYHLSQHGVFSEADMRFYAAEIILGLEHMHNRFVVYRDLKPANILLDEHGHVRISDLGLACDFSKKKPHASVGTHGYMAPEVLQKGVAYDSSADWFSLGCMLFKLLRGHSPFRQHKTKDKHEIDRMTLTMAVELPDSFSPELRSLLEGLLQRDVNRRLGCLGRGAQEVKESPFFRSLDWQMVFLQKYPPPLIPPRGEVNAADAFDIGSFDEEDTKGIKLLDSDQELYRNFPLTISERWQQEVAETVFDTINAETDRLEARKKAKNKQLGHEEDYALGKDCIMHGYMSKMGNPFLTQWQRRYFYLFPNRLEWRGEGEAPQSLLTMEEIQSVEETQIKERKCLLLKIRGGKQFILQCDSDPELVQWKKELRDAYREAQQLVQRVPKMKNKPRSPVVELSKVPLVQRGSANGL
Chain of AP-2 complex subunit beta (Homo sapiens) (P63010 whole entry, looked up, the tested form may be a part, one chain of several): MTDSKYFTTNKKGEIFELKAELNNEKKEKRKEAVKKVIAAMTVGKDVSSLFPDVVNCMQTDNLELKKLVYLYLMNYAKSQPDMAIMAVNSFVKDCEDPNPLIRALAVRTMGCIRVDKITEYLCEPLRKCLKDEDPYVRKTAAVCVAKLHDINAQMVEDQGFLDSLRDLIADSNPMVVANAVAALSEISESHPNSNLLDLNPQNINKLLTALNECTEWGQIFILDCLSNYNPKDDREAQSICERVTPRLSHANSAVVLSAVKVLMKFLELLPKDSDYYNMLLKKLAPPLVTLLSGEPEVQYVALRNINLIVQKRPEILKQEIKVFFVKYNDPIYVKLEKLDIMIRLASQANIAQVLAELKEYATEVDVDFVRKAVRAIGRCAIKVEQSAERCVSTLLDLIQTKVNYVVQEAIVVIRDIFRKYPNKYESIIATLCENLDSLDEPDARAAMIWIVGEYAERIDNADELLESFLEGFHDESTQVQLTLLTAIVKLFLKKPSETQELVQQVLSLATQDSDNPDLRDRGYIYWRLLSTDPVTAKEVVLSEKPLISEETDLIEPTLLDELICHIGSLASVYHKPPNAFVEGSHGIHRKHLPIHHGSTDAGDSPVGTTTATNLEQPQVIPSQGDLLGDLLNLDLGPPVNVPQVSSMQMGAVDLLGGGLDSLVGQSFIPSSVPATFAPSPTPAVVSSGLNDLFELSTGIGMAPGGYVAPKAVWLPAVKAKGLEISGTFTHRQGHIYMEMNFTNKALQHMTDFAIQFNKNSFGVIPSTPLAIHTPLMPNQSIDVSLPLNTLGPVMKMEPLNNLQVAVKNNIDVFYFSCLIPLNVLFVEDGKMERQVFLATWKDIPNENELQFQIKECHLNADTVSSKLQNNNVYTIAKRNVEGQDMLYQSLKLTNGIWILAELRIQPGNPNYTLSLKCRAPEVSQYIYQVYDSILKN

O=c1[nH]cnc2[nH]ncc12
55.6%: double positive events [6]
inactive: percent of DMSO control GFP [1] 103% | GFP response vs DMSO [2] 103% | percent response of DMSO control [3] 96.5% | GFP response vs DMSO [4] 90.4% | GFP response, % of DMSO [5] 95% | vesicle binding response [6] 154% | inhibition [7] 15% | superoxide response (% of plate) [8] 98% | aptamer binding inhibition [9] 0% | response [10] -2.08% | inhibition [11] 2.53% | response [12] -1.12% | binding (% of control) [13] 103% | efflux inhibition (fraction of control) [14] 0.005 | inhibition [15] -64% | differentiation response [16] 7.13%

O=C(CCCN1C(=O)/C(=C\c2cccc(Br)c2)SC1=S)Nc1cccnc1
57.4%: double positive events [6]
inactive: percent of DMSO control GFP [1] 94.2% | GFP response vs DMSO [2] 104% | percent response of DMSO control [3] 95.8% | GFP response vs DMSO [4] 120% | GFP response, % of DMSO [5] 95.8% | vesicle binding response [6] 211% | inhibition [7] 2.3% | superoxide response (% of plate) [8] 98.5% | aptamer binding inhibition [9] 2% | response [10] 10.2% | inhibition [11] -4.08% | response [12] -5.34% | binding (% of control) [13] 101% | efflux inhibition (fraction of control) [14] 0.01 | inhibition [15] 5% | differentiation response [16] -12%

Cc1ccc2c(c1)C(C)(C)[C@]1(C)NC(=O)CCN21
inactive: percent of DMSO control GFP [1] 94.2% | GFP response vs DMSO [2] 109% | percent response of DMSO control [3] 92% | GFP response vs DMSO [4] 115% | GFP response, % of DMSO [5] 105% | vesicle binding response [6] 212% | inhibition [7] -25% | superoxide response (% of plate) [8] 99.4% | aptamer binding inhibition [9] 7% | response [10] 29.6% | inhibition [11] -1% | response [12] -1.48% | binding (% of control) [13] 98% | efflux inhibition (fraction of control) [14] -0.28 | inhibition [15] 9% | differentiation response [16] 2.4%
65.2%: double positive events [6]

O=C(O)c1ccccc1Nc1cccc(C(F)(F)F)c1
inactive: percent of DMSO control GFP [1] 95% | GFP response vs DMSO [2] 103% | percent response of DMSO control [3] 88.2% | GFP response vs DMSO [4] 93.1% | GFP response, % of DMSO [5] 82.4% | vesicle binding response [6] 7820% | inhibition [7] -15.4% | superoxide response (% of plate) [8] 98.3% | aptamer binding inhibition [9] 2% | response [10] -9.88% | inhibition [11] -15.2% | response [12] 1.34% | binding (% of control) [13] 98.2% | efflux inhibition (fraction of control) [14] -0.24 | differentiation response [16] 18.4%
74%: double positive events [6]
active: inhibition [15] 112%

COC(=O)[C@@H](N)CS
60.5%: double positive events [6]
inactive: percent of DMSO control GFP [1] 102% | GFP response vs DMSO [2] 102% | percent response of DMSO control [3] 98.2% | GFP response vs DMSO [4] 95.1% | GFP response, % of DMSO [5] 103% | vesicle binding response [6] 61.8% | inhibition [7] -3.18% | superoxide response (% of plate) [8] 101% | aptamer binding inhibition [9] 8% | response [10] 15.2% | inhibition [11] -20.1% | response [12] 0.91% | binding (% of control) [13] 95.6% | efflux inhibition (fraction of control) [14] 0.2 | inhibition [15] 4% | differentiation response [16] -3.4%

Cc1ccc2c(ccc(=S)n2C)c1
54.1%: double positive events [6]
active: vesicle binding response [6] 44.4%
inactive: percent of DMSO control GFP [1] 103% | GFP response vs DMSO [2] 97.2% | percent response of DMSO control [3] 115% | GFP response vs DMSO [4] 93.3% | GFP response, % of DMSO [5] 102% | inhibition [7] 7.85% | superoxide response (% of plate) [8] 87.8% | aptamer binding inhibition [9] 4% | response [10] -14% | inhibition [11] -3.91% | response [12] 0.7% | binding (% of control) [13] 97.7% | efflux inhibition (fraction of control) [14] -0.01 | inhibition [15] 19% | differentiation response [16] 1.22%

O=c1oc2c(CN3CCCCC3)c(O)ccc2c2c1CCCCC2
inactive: percent of DMSO control GFP [1] 102% | GFP response vs DMSO [2] 102% | percent response of DMSO control [3] 102% | GFP response vs DMSO [4] 107% | GFP response, % of DMSO [5] 107% | vesicle binding response [6] 136% | inhibition [7] 6.95% | superoxide response (% of plate) [8] 102% | aptamer binding inhibition [9] 1% | response [10] -8.88% | inhibition [11] -7.24% | response [12] 3.83% | binding (% of control) [13] 96.4% | efflux inhibition (fraction of control) [14] -0.16 | inhibition [15] 4% | differentiation response [16] 8.59%
59.1%: double positive events [6]

CC1(C)CC(=O)c2cnc(NC(=O)C3CCCC3)nc2C1
inactive: percent of DMSO control GFP [1] 105% | GFP response vs DMSO [2] 96.2% | percent response of DMSO control [3] 109% | GFP response vs DMSO [4] 80.8% | GFP response, % of DMSO [5] 96.5% | vesicle binding response [6] 442% | inhibition [7] 4.73% | superoxide response (% of plate) [8] 95.1% | aptamer binding inhibition [9] 6% | response [10] -15.9% | inhibition [11] -7.26% | response [12] -0.99% | binding (% of control) [13] 96.1% | efflux inhibition (fraction of control) [14] 0.36 | inhibition [15] -50% | differentiation response [16] 10%
61%: double positive events [6]

COc1cc(CC(=O)NCCc2ccc(S(N)(=O)=O)cc2)cc(OC)c1OC
inactive: percent of DMSO control GFP [1] 104% | GFP response vs DMSO [2] 103% | percent response of DMSO control [3] 102% | GFP response vs DMSO [4] 114% | GFP response, % of DMSO [5] 111% | vesicle binding response [6] 177% | inhibition [7] 1.44% | superoxide response (% of plate) [8] 95.2% | aptamer binding inhibition [9] -4% | response [10] -8.65% | inhibition [11] -9.64% | response [12] 0.1% | binding (% of control) [13] 114% | efflux inhibition (fraction of control) [14] -0.04 | inhibition [15] 4% | differentiation response [16] 0.92%
66.9%: double positive events [6]

COC(=O)c1ccccc1NC(=O)NCc1ccccc1
63%: double positive events [6]
inactive: percent of DMSO control GFP [1] 96.3% | GFP response vs DMSO [2] 131% | percent response of DMSO control [3] 104% | GFP response vs DMSO [4] 85.8% | GFP response, % of DMSO [5] 87.3% | vesicle binding response [6] 165% | inhibition [7] -0.33% | superoxide response (% of plate) [8] 99% | aptamer binding inhibition [9] 6% | response [10] -13.3% | inhibition [11] 0.05% | response [12] 1.35% | binding (% of control) [13] 104% | efflux inhibition (fraction of control) [14] -0.28 | inhibition [15] 15% | differentiation response [16] 0%
